Experimental data taken from PubChem BioAssay AID504537 (National Center for Advancing Translational Sciences (NCATS), 2011).
Records with an inconclusive call do not appear. The source made the active and inactive calls. How the calls were made is not given here.

Each molecule was assayed against Histone-lysine N-methyltransferase 2A (Homo sapiens) (UniProt Q03164) (assay: Inhibitor SAR for Compounds Targeting the Menin-MLL Interaction in MLL Related Leukemias: Competition With Fluorescein Labeled MLL-derived Peptide). Details: Menin-MLL fluorescein peptide fluorescence polarization competition.
Sequence of Histone-lysine N-methyltransferase 2A (Homo sapiens) (Q03164 whole entry, looked up, the tested form may be a part): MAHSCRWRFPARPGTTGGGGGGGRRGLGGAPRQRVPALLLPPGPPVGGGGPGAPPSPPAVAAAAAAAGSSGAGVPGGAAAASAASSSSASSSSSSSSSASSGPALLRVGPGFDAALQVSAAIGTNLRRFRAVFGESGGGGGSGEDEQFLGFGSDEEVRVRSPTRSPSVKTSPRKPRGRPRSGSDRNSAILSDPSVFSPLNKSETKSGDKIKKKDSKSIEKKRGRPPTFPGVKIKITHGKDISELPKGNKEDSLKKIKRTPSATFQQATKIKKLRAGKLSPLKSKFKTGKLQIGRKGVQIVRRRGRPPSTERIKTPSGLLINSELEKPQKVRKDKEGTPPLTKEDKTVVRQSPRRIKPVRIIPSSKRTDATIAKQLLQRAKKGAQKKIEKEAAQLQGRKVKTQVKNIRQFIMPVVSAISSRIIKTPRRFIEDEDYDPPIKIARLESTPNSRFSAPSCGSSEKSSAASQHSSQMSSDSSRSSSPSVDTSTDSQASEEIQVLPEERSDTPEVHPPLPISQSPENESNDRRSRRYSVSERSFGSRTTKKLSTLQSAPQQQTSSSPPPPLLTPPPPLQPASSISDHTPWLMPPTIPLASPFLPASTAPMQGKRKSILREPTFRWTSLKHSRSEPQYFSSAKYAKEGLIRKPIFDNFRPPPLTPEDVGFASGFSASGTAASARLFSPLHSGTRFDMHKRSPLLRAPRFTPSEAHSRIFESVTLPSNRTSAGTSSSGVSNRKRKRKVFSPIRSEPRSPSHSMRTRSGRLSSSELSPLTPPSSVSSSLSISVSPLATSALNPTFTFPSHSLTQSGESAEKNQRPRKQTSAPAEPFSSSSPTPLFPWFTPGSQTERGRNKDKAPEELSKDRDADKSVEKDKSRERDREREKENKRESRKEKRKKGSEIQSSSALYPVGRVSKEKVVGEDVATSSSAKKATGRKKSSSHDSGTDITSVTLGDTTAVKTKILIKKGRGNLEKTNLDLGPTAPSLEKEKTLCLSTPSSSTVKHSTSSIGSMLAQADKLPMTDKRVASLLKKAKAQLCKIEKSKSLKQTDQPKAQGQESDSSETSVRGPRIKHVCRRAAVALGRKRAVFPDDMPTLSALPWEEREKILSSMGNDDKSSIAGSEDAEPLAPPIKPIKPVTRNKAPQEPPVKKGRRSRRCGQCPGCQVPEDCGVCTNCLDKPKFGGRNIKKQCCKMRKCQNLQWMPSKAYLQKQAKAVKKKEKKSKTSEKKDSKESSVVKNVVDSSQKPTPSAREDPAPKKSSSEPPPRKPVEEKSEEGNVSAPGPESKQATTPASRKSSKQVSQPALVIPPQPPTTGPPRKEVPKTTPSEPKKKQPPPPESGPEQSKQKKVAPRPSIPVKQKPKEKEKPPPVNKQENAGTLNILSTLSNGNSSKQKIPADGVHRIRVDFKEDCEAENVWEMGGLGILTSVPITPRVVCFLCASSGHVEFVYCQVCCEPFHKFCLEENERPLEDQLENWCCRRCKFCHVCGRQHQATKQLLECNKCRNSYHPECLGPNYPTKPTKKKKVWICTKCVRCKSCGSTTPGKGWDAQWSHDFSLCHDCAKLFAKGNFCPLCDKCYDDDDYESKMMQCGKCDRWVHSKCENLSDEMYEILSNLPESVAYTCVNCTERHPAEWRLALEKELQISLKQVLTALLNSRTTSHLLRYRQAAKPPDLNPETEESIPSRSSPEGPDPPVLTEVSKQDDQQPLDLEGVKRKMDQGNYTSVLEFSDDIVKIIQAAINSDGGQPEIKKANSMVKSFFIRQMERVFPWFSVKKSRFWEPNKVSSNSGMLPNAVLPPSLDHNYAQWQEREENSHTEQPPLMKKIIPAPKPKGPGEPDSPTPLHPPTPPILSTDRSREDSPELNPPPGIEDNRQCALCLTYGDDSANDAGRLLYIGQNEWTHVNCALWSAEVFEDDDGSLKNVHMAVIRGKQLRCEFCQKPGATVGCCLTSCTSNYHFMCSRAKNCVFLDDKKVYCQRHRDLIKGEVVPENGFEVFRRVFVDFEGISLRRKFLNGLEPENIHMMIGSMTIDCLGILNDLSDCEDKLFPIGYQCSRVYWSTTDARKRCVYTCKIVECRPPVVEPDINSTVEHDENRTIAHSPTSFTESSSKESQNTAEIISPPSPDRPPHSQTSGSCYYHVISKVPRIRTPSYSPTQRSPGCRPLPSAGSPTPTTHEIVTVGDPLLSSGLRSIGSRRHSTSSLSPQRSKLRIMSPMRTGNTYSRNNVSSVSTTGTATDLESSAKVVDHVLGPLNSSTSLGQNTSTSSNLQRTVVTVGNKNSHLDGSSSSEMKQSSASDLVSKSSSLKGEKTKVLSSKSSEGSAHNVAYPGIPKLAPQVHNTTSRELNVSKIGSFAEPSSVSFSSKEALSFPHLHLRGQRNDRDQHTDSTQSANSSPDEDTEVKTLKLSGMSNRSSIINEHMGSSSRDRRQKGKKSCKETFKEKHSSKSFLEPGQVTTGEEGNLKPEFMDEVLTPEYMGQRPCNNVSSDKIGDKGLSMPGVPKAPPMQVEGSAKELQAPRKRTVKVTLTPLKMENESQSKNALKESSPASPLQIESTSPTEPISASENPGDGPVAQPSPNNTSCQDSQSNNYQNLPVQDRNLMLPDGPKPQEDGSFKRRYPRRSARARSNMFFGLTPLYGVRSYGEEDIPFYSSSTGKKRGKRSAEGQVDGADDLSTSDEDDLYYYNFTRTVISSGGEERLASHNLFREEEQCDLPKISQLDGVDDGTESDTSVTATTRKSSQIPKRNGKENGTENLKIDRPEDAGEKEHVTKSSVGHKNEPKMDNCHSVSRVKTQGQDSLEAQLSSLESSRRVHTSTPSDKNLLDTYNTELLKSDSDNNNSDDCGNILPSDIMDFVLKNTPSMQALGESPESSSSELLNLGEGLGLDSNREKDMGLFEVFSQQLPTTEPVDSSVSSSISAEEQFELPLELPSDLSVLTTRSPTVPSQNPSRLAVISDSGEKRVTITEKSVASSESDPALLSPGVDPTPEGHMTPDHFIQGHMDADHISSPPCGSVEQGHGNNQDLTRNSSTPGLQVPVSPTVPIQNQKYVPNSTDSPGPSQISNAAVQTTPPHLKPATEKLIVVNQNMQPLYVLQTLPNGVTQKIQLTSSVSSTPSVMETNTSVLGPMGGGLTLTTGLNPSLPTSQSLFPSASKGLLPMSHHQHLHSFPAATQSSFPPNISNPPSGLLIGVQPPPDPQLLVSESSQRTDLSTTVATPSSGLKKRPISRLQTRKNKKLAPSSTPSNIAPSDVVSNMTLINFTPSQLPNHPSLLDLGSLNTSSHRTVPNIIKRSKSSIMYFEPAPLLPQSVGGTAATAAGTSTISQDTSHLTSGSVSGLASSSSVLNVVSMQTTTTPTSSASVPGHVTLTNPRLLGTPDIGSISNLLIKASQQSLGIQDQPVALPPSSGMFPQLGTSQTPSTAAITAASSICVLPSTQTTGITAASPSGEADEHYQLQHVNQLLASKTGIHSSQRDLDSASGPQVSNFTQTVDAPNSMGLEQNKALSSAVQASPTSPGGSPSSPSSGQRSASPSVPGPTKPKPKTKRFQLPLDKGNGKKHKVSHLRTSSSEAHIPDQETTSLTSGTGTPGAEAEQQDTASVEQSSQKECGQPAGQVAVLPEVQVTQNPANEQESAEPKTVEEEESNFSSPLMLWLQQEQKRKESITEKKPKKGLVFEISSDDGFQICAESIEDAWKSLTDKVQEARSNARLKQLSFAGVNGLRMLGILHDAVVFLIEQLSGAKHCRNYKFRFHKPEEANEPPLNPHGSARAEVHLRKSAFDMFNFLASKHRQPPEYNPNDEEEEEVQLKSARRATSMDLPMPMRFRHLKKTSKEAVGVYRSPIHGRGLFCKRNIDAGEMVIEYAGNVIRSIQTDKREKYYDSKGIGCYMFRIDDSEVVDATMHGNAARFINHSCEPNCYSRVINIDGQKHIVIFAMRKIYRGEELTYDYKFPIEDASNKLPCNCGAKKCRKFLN
Description: qHTS Assay for Inhibitors Targeting the Menin-MLL Interaction in MLL Related Leukemias NIH Chemical Genomics Center [NCGC] NIH Molecular Libraries Probe Centers Network [MLPCN] MLPCN Grant: MH084875-01A1 Assay Submitter (PI): Jolanta Grembecka, Tomasz Cierpicki, University of Virginia Translocations of the MLL (Mixed Lineage Leukemia) gene are frequently found in human leukemias affecting both children and adults. Fusion of MLL to one of more than 60 genes results in generation of oncogenic proteins upregulating Hox genes, which are vital to blood cell development. Patients harboring fusion of the MLL gene suffer from aggressive leukemias and respond poorly to available therapies. All of the oncogenic fusion proteins have a preserved N-terminal fragment of MLL that has been identified to interact with menin. It has been recently discovered that association with menin is critical to the leukemogenic activity of the MLL fusion oncoproteins. Selective targeting of the menin-MLL interaction could provide an attractive therapeutic approach to develop novel drugs for MLL-related leukemias. Small molecules blocking the menin-MLL interaction should reverse the oncogenic potential of MLL fusion proteins. We have developed and optimized a fluorescence polarization-based assay for the identification of Menin-MLL inhibitors. The assay was run employing two different MLL-derived peptides. The present assay uses a 12 amino acid peptide labeled with fluorescein at its N-terminus. This peptide consists of the menin high affinity binding motif from MLL and is potently bound by menin. Another peptide with a mutated sequence, labeled with Texas Red, was used in parallel as a less stringent screen for inhibitors. The present assay was run to characterize initial structure activity relationships.
The Menin protein, the MLL-wild type (w.t.) derived peptide (N-terminal 12 amino acids), the MLL-derived peptide labeled with Texas Red and the MLL-w.t. peptide labeled with Fluorescein were kindly supplied by laboratory of Dr. Jolanta Grembecka, University of Virginia. All protein and peptide solutions were stored in single use aliquots at -80C. The Eu3+ Cyrptate-conjugated mouse monoclonal antibody anti-6 Histidine (Eu3+-AB) and the Streptavidin-XL665 conjugate (XL665) were purchased from Cisbio International (Bedford, MA). All antibody and XL665 conjugate solution stocks were stored in single use aliquots at -20C. The Buffer components for all assays were purchased from Sigma-Aldrich (St. Louis, MO) and Invitrogen (Carlsbad, CA). FP Assay Reagents: 1. FP reaction buffer: 50 mM Tris-HCl pH 7.5, 50 mM NaCl, 1mM DTT. Before use, 0.05% BSA is added. 2. Menin protein, MLL-w.t. labeled with fluorescein, MLL-mutant peptide labeled with texas red. Stored in singe use aliquots at -80C. 3. MLL-w.t. unlabeled peptide as positive control: 10 uM final in FP buffer. FP Assay Procedure: 1. Prepare Menin at 200 nM, MLL-w.t.-fluorescein at 25 nM, and MLL-mutant-texas red at 50 nM mixture in FP buffer. 2. Prepare Menin at 200 nM, MLL-w.t.-fluorescein at 25 nM, MLL-mutant-texas red at 50 nM, and 10 uM MLL-w.t. unlabeled mixture in FP buffer. 3. Prepare MLL-w.t.-fluorescein at 25 nM and MLL-mutant-texas red at 50 nM mixture in FP buffer. 3. Dispense 4 ul per well of reagent in step 1 in columns 2, 4 - 48 in a black 1536 well plate, dispense 4 ul per well of reagents from steps 2 and 3 in columns 1 and 3 respectively. Incubate plate at ambient for 15 minutes. 4. Transfer 23 nl per well of compound to plate and incubate at ambient for 1 hr. 5. Read fluorescence polarization for each label using the PerkinElmer Envision. Envision protocol for fluorescein: FITC FP Dual Enh Mirror, Excitation filter 480, Emission filter (1) P-pol 535, Emission filter (2) S-pol 535 Envision protocol for texas red: FP Dual Enh Mirror, Excitation filter 555, Emission filter (1) P-pol 632, Emission filter (2) S-pol 632

Compound	outcome	Potency
FC(F)(F)Oc1ccc(OCCCN2CCC(=C(c3ccccc3)c3ccccc3)CC2)cc1	inactive; no saturation, 12%inh at 2mm	
N#Cc1ccc(COCCN2CCC(C(O)(c3ccccc3)c3ccccc3)CC2)cc1	inactive; no saturation, 50% inh at 1mm	
OC(c1ccccc1)(c1ccccc1)C1CCN(CCCOc2ccc(-c3nn[nH]n3)cc2)CC1	inactive; interference with assay at higher dose, inactive up to 100 um	
CC(C)(C(=O)O)c1ccc(C(O)CCCN2CCC(C(O)(c3ccccc3)c3ccccc3)CC2)cc1 (centres undefined)	inactive; no activity up to 2 mm	
N#Cc1ccc(OCCCN2CCC(C(O)(c3ccccc3)C(F)(F)F)CC2)cc1 (centres undefined)		31 µM (active)
Cc1ccc(OCCCN2CCC(=C(c3ccccc3)c3ccccc3)CC2)cc1	inactive; no saturation, 25% inh at 2mm	
COc1ccccc1C(=O)Nc1ccnn1C1CCN(CC2CCCCC2)CC1		42 µM (active)
OC(c1ccccc1)(c1ccccc1)C1CCN(CCCOc2ccc(-n3ccnn3)cc2)CC1		29 µM (active)
NCc1ccc(OCCCN2CCC(C(O)(c3ccccc3)c3ccccc3)CC2)cc1		7.6 µM (active)
N#Cc1ccc(OCCCN2CCC(C(O)(c3ccccc3)c3ccccc3)CC2)cc1F		26.5 µM (active)
c1ccc(OCCCN2CCC(=C(c3ccccc3)c3ccccc3)CC2)cc1	inactive; no saturation, 42% inh at 2mm	
OC(c1ccccc1)(c1ccccc1)C1CCN(CCCOc2ccc(C(F)(F)F)cc2)CC1		52 µM (active)
Nc1ccc(OCCCN2CCC(C(O)(c3ccccc3)c3ccccc3)CC2)cc1		60.5 µM (active)
[N-]=[N+]=Nc1ccc(OCCCN2CCC(C(O)(c3ccccc3)c3ccccc3)CC2)cc1		58 µM (active)
CC(C)c1ccc(OCCCN2CCC(=C(c3ccccc3)c3ccccc3)CC2)cc1	inactive; no saturation, 15% inh at 1mm	
O=C(O)c1ccc(OCCCN2CCC(C(O)(c3ccccc3)c3ccccc3)CC2)cc1	inactive; no saturation, 34% inh. at 1mm	
FC(F)(F)c1ccc(OCCCN2CCC(C(c3ccccc3)c3ccccc3)CC2)cc1	inactive; no saturation, 36% inh at 2mm	
FC(F)(F)Oc1ccc(OCCCN2CCC(C(c3ccccc3)c3ccccc3)CC2)cc1	inactive; no saturation, 12%inh at 2mm	
FC(F)(F)c1ccc(OCCCN2CCC(=C(c3ccccc3)c3ccccc3)CC2)cc1	inactive; no saturation, 25% inh at 2mm	
